# Measured values taken from the supplement of paper PMC10849652.
# Of roughly 7,900 targets only a part is listed; those with a hit were picked by preference. About 0.6% of all pairs of compound and target were hits. Values without a mark were called inactive.
# Tests used:
# Assay in all cases: log2 fold change, soluble protein after heating vs DMSO (PISA); higher = thermal stabilisation; K562 cells, 10 uM, 30 min; active = over 0.2 and 3.5 SD of the protein, either way, in both replicates (recomputed)
# YWHAB = YWHAB (UniProt P31946)
# Procedure, shortened: (§1)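 For each measurement, 10 μM compound was applied for 30 min to K562 cells at 2×10^6 cells/mL. Aliquots were heated for 3 min across 48°C-58°C, pooled, and extracted in PBS with 0.5% NP-40 at 4°C; the supernatant after 21,000xg for 90 min was soluble protein. This was quantified by TMTpro 16plex LC-MS/MS with channel sums equalised, and thermal stability was reported relative to control samples from duplicates, on a log2 fold-change scale.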
# YWHAQ = YWHAQ (UniProt P27348)
# Sequence of YWHAQ (P27348 whole entry, looked up): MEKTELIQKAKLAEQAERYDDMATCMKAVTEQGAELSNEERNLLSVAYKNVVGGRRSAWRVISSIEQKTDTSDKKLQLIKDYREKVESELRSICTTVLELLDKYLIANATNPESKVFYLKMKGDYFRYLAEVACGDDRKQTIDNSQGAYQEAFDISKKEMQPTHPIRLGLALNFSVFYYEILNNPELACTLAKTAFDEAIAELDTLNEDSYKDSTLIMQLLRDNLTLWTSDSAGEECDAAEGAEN
# Procedure, shortened: as §1
# YWHAZ [1] = target: YWHAZ (UniProt P63104)
# Sequence of YWHAZ (UniProt P63104) (P63104 whole entry, looked up): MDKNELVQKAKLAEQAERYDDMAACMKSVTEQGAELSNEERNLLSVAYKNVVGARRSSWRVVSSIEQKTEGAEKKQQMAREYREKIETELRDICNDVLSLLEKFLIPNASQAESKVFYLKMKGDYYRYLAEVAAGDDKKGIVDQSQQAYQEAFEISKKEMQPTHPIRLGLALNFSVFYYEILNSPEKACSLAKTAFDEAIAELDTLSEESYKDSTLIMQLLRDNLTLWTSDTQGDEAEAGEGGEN
# Procedure, shortened: as §1
# YY1 = YY1 (UniProt P25490)
# Procedure, shortened: as §1
# ZADH2 = ZADH2 (UniProt Q8N4Q0)
# Sequence of ZADH2 (Q8N4Q0 whole entry, looked up): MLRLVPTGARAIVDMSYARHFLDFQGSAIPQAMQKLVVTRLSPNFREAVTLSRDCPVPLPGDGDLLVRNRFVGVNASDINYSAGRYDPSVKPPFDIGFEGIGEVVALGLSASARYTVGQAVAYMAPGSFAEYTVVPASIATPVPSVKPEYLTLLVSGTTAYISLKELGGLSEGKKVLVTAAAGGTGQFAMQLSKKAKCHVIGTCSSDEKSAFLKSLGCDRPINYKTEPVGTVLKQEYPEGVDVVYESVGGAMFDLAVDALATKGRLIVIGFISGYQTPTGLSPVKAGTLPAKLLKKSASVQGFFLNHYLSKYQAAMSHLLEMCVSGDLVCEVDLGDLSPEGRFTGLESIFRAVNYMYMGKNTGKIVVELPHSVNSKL
# Procedure, shortened: as §1
# ZBTB21 = ZBTB21 (UniProt Q9ULJ3)
# Procedure, shortened: as §1
# ZBTB43 = ZBTB43 (UniProt O43298)
# Sequence of ZBTB43 (O43298 whole entry, looked up): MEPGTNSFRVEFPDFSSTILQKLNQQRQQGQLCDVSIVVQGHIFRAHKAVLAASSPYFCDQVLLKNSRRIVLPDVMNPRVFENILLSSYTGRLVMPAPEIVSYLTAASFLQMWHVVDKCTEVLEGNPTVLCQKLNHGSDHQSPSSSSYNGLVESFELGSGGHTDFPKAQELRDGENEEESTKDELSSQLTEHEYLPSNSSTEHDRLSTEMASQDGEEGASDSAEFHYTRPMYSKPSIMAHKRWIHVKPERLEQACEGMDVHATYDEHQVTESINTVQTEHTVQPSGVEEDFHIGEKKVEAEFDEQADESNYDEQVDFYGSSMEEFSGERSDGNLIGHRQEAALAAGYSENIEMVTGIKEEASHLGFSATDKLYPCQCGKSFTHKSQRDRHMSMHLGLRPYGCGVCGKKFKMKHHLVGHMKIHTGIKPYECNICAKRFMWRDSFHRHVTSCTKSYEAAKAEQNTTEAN
# Procedure, shortened: as §1
# ZC3H18 = ZC3H18 (UniProt Q86VM9)
# Sequence of ZC3H18 (Q86VM9 whole entry, looked up): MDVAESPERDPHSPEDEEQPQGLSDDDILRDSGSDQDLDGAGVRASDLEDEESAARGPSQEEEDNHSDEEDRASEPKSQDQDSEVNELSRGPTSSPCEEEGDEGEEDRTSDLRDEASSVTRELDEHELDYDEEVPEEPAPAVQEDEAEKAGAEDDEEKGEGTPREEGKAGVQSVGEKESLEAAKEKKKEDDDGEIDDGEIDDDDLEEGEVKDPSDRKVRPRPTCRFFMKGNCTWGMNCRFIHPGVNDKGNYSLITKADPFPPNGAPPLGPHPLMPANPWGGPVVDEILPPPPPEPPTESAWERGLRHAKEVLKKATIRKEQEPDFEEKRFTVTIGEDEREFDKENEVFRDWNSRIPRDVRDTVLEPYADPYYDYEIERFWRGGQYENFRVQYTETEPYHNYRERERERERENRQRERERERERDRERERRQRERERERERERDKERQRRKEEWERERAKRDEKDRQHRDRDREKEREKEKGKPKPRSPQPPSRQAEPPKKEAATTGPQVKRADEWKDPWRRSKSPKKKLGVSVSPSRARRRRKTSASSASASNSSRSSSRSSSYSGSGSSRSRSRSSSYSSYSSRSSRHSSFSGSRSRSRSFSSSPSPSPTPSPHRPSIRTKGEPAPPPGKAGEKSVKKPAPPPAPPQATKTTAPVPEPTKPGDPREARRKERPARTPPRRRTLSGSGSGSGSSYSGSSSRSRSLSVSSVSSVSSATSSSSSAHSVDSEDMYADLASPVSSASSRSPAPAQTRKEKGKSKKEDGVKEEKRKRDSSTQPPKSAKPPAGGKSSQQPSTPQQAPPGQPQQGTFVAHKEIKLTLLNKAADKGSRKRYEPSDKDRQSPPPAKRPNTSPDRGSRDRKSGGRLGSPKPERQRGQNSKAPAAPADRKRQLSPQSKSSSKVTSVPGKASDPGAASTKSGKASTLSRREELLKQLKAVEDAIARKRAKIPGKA
# Procedure, shortened: as §1
# ZC3H8 = ZC3H8 (UniProt Q8N5P1)
# Sequence of ZC3H8 (Q8N5P1 whole entry, looked up): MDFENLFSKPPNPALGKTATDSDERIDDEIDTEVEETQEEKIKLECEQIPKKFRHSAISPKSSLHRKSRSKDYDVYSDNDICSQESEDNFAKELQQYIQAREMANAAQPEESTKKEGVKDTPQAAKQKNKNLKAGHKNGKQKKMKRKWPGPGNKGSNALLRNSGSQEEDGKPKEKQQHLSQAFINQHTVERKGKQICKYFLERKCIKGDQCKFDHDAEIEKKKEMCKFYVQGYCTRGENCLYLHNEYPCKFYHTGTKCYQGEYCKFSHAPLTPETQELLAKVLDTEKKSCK
# Procedure, shortened: as §1
# ZC3HC1 = ZC3HC1 (UniProt Q86WB0)
# Procedure, shortened: as §1
# ZCCHC17 = ZCCHC17 (UniProt Q9NP64)
# Sequence of ZCCHC17 (Q9NP64 whole entry, looked up): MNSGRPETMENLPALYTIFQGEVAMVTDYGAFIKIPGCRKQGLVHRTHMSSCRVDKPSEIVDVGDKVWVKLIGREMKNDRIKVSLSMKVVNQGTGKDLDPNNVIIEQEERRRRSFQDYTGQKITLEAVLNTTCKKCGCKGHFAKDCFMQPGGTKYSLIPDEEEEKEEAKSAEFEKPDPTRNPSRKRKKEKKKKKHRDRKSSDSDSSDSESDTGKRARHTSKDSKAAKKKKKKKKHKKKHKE
# Procedure, shortened: as §1
# ZCCHC9 = ZCCHC9 (UniProt Q8N567)
# Sequence of ZCCHC9 (Q8N567 whole entry, looked up): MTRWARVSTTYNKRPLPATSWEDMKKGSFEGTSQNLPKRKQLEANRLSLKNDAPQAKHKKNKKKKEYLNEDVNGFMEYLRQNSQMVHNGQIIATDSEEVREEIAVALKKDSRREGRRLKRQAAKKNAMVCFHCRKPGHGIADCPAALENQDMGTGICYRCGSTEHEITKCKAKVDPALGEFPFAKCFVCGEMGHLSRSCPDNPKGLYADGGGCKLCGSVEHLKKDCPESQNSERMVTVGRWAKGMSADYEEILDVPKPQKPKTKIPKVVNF
# Procedure, shortened: as §1
# ZDHHC17 = ZDHHC17 (UniProt Q8IUH5)
# Sequence of ZDHHC17 (Q8IUH5 whole entry, looked up): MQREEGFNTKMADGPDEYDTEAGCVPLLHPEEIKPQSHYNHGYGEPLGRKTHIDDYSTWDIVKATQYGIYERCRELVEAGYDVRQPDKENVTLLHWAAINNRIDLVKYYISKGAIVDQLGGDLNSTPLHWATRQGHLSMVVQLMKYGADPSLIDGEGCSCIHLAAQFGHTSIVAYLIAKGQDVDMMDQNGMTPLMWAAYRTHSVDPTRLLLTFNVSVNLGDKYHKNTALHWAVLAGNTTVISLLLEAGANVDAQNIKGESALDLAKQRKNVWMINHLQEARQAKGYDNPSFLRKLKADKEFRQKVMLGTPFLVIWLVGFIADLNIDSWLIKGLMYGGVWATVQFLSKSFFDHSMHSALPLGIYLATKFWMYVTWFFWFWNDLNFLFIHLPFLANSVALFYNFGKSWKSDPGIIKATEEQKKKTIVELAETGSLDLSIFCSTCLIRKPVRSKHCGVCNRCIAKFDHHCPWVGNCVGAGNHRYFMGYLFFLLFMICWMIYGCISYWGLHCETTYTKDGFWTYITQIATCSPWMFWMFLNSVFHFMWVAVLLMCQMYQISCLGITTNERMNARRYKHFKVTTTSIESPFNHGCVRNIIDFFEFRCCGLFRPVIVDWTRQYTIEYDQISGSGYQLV
# Procedure, shortened: as §1
# ZDHHC20 = ZDHHC20 (UniProt Q5W0Z9)
# Procedure, shortened: as §1
# ZDHHC5 = ZDHHC5 (UniProt Q9C0B5)
# Procedure, shortened: as §1
# ZDHHC7 isoform 2 = ZDHHC7 isoform 2 (UniProt Q9NXF8)
# Sequence of ZDHHC7 isoform 2 (Q9NXF8 whole entry, looked up, canonical isoform): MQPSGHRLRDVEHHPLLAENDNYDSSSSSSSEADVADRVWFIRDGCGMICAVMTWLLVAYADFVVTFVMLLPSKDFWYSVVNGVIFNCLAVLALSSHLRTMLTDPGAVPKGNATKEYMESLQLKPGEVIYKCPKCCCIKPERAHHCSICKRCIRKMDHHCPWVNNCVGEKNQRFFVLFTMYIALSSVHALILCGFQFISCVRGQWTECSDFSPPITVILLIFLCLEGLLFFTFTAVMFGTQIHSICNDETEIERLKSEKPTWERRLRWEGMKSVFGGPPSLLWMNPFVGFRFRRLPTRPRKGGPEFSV
# Procedure, shortened: as §1
# ZDHHC8 isoform 3 = ZDHHC8 isoform 3 (UniProt Q9ULC8)
# Sequence of ZDHHC8 isoform 3 (Q9ULC8 whole entry, looked up, canonical isoform): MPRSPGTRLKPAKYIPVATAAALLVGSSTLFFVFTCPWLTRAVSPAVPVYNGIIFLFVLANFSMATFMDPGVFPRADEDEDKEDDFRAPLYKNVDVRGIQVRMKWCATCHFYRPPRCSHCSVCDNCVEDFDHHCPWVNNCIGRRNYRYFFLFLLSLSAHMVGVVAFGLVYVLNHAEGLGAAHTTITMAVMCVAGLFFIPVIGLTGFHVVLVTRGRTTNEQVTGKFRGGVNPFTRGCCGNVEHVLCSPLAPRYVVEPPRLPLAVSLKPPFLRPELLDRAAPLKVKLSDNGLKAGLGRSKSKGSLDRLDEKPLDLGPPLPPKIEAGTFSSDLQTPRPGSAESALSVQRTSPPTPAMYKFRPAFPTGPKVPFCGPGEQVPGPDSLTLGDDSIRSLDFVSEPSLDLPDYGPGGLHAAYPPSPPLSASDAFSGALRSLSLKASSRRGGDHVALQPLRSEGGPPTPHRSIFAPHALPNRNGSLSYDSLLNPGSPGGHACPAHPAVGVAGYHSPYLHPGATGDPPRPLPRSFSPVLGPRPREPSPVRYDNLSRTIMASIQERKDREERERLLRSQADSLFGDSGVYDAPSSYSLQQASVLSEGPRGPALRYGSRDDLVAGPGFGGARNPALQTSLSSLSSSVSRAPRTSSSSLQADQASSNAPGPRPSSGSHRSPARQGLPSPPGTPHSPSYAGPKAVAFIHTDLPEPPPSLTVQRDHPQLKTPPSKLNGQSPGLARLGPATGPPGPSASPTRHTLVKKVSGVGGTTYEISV
# Procedure, shortened: as §1
# ZDHHC6 = ZDHHC6 (UniProt Q9H6R6)
# Procedure, shortened: as §1
# ZBTB17 isoform 2 = ZBTB17 isoform 2 (UniProt Q13105)
# Procedure, shortened: as §1
# YWHAZ [2] = target: YWHAZ (UniProt E7ESK7)
# Procedure, shortened: as §1
SMILES,log2 fold change (YWHAB),log2 fold change (YWHAQ),log2 fold change (YWHAZ [1]),log2 fold change (YY1),log2 fold change (ZADH2),log2 fold change (ZBTB21),log2 fold change (ZBTB43),log2 fold change (ZC3H18),log2 fold change (ZC3H8),log2 fold change (ZC3HC1),log2 fold change (ZCCHC17),log2 fold change (ZCCHC9),log2 fold change (ZDHHC17),log2 fold change (ZDHHC20),log2 fold change (ZDHHC5),log2 fold change (ZDHHC7 isoform 2),log2 fold change (ZDHHC8 isoform 3),log2 fold change (ZDHHC6),log2 fold change (ZBTB17 isoform 2),log2 fold change (YWHAZ [2])
CCCS(=O)(=O)Nc1ccc(F)c(C(=O)c2c[nH]c3ncc(-c4ccc(Cl)cc4)cc23)c1F [vemurafenib],0.021,0.284,0.037,0.03,0,-0.032,0.044,-0.025,-0.071,0.09,-0.396,-0.11,0.016,0.049,-0.021,-0.016,–,–,–,–
Cc1ncc(-c2ccnc(Nc3ccc(S(C)(=O)=O)cc3)n2)n1C(C)C,0,-0.026,-0.003,-0.207,0.066,0.061,0.16,-0.162,0.036,-0.01,–,0.005,-0.022,0.022,-0.009,0.059,-0.014,–,–,–
CNC(=O)c1ccc(Nc2ncc(C(F)(F)F)c(NCc3nccnc3N(C)S(C)(=O)=O)n2)cc1 [defactinib],-0.022,0,0,-0.299 (active),0.025,-0.033,0.063,-0.234,0.228,-0.227,0.149,0.216,-0.007,-0.231,-0.097,0.001,–,–,–,–
Cc1nc(Nc2n[nH]c3c2CN(C(=O)N[C@H](CN(C)C)c2ccccc2)C3(C)C)c2sccc2n1,-0.002,-0.033,-0.015,-0.304 (active),-0.127,-0.093,0.043,-0.145,0.081,-0.103,–,0.159,-0.012,-0.02,-0.037,0.046,0.013,–,–,–
Cc1cccc(CC(=O)N2CCc3c2ccc(-c2cn(C)c4ncnc(N)c24)c3F)n1,-0.058,0.694 (active),0.029,0.003,-0.041,0.016,-0.025,-0.063,0.026,0.029,–,-0.048,-0.082,0.021,-0.067,-0.06,–,0.097,–,–
Cc1cc(Nc2cc(CN3CCOCC3)c3nc(C)c(Cc4ccc(Cl)cc4F)n3n2)n[nH]1 [gandotinib],-0.25 (active),-0.071,0.084,-0.012,0.128,0.074,0.043,0.017,0.15,-0.157,–,0.265,0.052,0.018,-0.041,0.034,–,-0.018,–,–
Nc1ccccc1NC(=O)c1ccc(CNC(=O)OCc2cccnc2)cc1 [entinostat],-0.042,0.116,0.032,0.053,-0.04,-0.074,-0.091,0.021,-0.141,0.1,0.081,-0.112,-0.047,0.045,-0.034,–,–,–,-0.14,–
CON(C)C(=O)N1N=C(c2cc(F)ccc2F)S[C@@]1(CCCN)c1ccccc1 [filanesib],-0.044,-0.086,-0.027,-0.006,0.065,0.075,-0.024,0.217,0.191,-0.042,0.565 (active),0.527 (active),-0.219,0.008,0.048,–,–,–,-0.026,–
CCN(CC)Cc1ccc2cc(COC(=O)Nc3ccc(C(=O)NO)cc3)ccc2c1 [givinostat],-0.026,-0.039,-0.001,0.02,-0.066,-0.045,-0.006,0.106,-0.106,0.031,–,0.038,0.113,-0.167,-0.001,0.011,–,–,-0.011,–
O=C(CCCCCCNC(=O)c1cnc(N(c2ccccc2)c2ccccc2Cl)nc1)NO [citarinostat],0.001,0.02,-0.013,0.121,0.106,–,-0.173,0.028,-0.059,0.125,–,-0.161,-0.17,-0.028,-0.022,-0.037,–,0.149,–,-0.053
Cc1cn(-c2cc(NC(=O)c3ccc(C)c(Nc4nccc(-c5cccnc5)n4)c3)cc(C(F)(F)F)c2)cn1 [nilotinib],0.039,0.018,0.04,-0.033,0.04,0.023,-0.157,0.099,0.016,-0.052,–,-0.046,-0.004,0.016,0.091,0.104,0.086,–,–,–
CCn1c(C(=O)N(C2CC2)C2CC2)cc2c3c(ncn3C)c(Nc3cc(C)n(C)n3)nc21,0.027,0.039,0.017,0.044,0.154,-0.038,-0.033,0.018,-0.034,-0.059,–,0.003,-0.061,-0.023,-0.012,0.011,–,–,0.005,–
